About 2,000 (36%) of roughly 5,500 compounds were called active. Roughly 18% stayed inconclusive and do not appear here. No stated cut-off is given here; in the data, active means normalized growth mostly below about 0.91 (no sharp cut-off); inconclusive means no clear call, values can overlap the other calls; inactive means mostly above about 0.92. The list shows a part of the results.
Assay: chemical genetic growth profiling, strain panel (AID 1159580);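 further: tested at 20 µM; growth read once vehicle control cultures reached saturation at 30 °C; 1 = growth at the plate median or of vehicle wells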
Settings: growth OD

Measured: normalized growth

O=C(/C=C/c1ccc(O)c(O)c1)O[C@@H]1C[C@](O)(C(=O)O)C[C@@H](O)[C@H]1O
inactive: S. cerevisiae deletion strains, locus YKL009W, strain mrt4, stronger effect = lower value 1.04 | S. cerevisiae deletion strains, locus YKL068W, stronger effect = lower value 1.01 | S. cerevisiae deletion strains, locus YKL085W, strain MDH1 (second series), stronger effect = lower value 1 | S. cerevisiae deletion strains, locus YKL085W, strain MDH1, stronger effect = lower value 1 | S. cerevisiae deletion strains, locus YKL160W, strain elf1, stronger effect = lower value 1.03 | S. cerevisiae deletion strains, locus YKR001C, strain vps1, stronger effect = lower value 1.03 | S. cerevisiae deletion strains, locus YKR026C, strain gcn3, stronger effect = lower value 0.973 | S. cerevisiae deletion strains, locus YKR091W, strain srl3, stronger effect = lower value 0.992 | S. cerevisiae deletion strains, locus YLL001W, strain dnm1, stronger effect = lower value 0.99 | S. cerevisiae deletion strains, locus YLL026W, stronger effect = lower value 0.985 | S. cerevisiae deletion strains, locus YLL041C, strain sdh2, stronger effect = lower value 0.974 | S. cerevisiae deletion strains, locus YLR027C, strain aat2, stronger effect = lower value 0.999 | S. cerevisiae deletion strains, locus YLR039C, strain RIC1, stronger effect = lower value 1.05 | S. cerevisiae deletion strains, locus YLR058C, strain SHM2, stronger effect = lower value 1.01 | S. cerevisiae deletion strains, locus YLR102C, strain apc9, stronger effect = lower value 1.01 | S. cerevisiae deletion strains, locus YLR113W, strain HOG1, stronger effect = lower value 1 | S. cerevisiae deletion strains, locus YLR221C, strain rsa3, stronger effect = lower value 0.972 | S. cerevisiae deletion strains, locus YLR258W, strain gsy2, stronger effect = lower value 0.985 | S. cerevisiae deletion strains, locus YLR262C, strain YPT6 (second series), stronger effect = lower value 0.996 | S. cerevisiae deletion strains, locus YLR262C, strain YPT6, stronger effect = lower value 1.11 | S. cerevisiae deletion strains, locus YLR268W, strain sec22, stronger effect = lower value 1.05 | S. cerevisiae deletion strains, locus YLR320W, strain mms22, stronger effect = lower value 0.969 | S. cerevisiae deletion strains, locus YLR330W, strain CHS5, stronger effect = lower value 1.01 | S. cerevisiae deletion strains, locus YLR342W, strain FKS1 (second series), stronger effect = lower value 0.998 | S. cerevisiae deletion strains, locus YLR342W, strain FKS1, stronger effect = lower value 0.988 | S. cerevisiae deletion strains, locus YLR357W, strain rsc2, stronger effect = lower value 1 | S. cerevisiae deletion strains, locus YLR370C, strain arc18, stronger effect = lower value 0.986 | S. cerevisiae deletion strains, locus YLR371W, strain rom2, stronger effect = lower value 1.01 | S. cerevisiae deletion strains, locus YLR384C, strain iki3, stronger effect = lower value 0.96 | S. cerevisiae deletion strains, locus YLR418C, strain cdc73, stronger effect = lower value 0.992 | S. cerevisiae deletion strains, locus YML016C, strain PPZ1, stronger effect = lower value 1 | S. cerevisiae deletion strains, locus YML032C, strain rad52, stronger effect = lower value 0.999 | S. cerevisiae deletion strains, locus YML120C, strain ndi1, stronger effect = lower value 0.993 | S. cerevisiae deletion strains, locus YML124C, strain tub3, stronger effect = lower value 1.01 | S. cerevisiae deletion strains, locus YMR058W, strain fet3, stronger effect = lower value 0.978 | S. cerevisiae deletion strains, locus YMR078C, strain ctf18, stronger effect = lower value 1.02 | S. cerevisiae deletion strains, locus YMR125W, strain sto1, stronger effect = lower value 0.99 | S. cerevisiae deletion strains, locus YMR129W, stronger effect = lower value 0.991 | S. cerevisiae deletion strains, locus YMR205C, strain PFK2, stronger effect = lower value 1.03 | S. cerevisiae deletion strains, locus YMR223W, strain ubp8, stronger effect = lower value 1 | S. cerevisiae deletion strains, locus YMR231W, strain pep5, stronger effect = lower value 0.971 | S. cerevisiae deletion strains, locus YMR263W, strain SAP30, stronger effect = lower value 1.01 | S. cerevisiae deletion strains, locus YMR307W, strain GAS1, stronger effect = lower value 0.959 | S. cerevisiae deletion strains, locus YNL067W, strain RPL9B, stronger effect = lower value 1.04 | S. cerevisiae deletion strains, locus YNL071W, strain lat1, stronger effect = lower value 0.987 | S. cerevisiae deletion strains, locus YNL128W, strain TEP1, stronger effect = lower value 1.04 | S. cerevisiae deletion strains, locus YNL153C, strain GIM3, stronger effect = lower value 1.02 | S. cerevisiae deletion strains, locus YNL183C, strain NPR1, stronger effect = lower value 0.957 | S. cerevisiae deletion strains, locus YNL209W, strain ssb2, stronger effect = lower value 0.991 | S. cerevisiae deletion strains, locus YNL233W, strain BNI4, stronger effect = lower value 1.02 | S. cerevisiae deletion strains, locus YNL248C, strain rpa49, stronger effect = lower value 0.982 | S. cerevisiae deletion strains, locus YNL250W, strain rad50, stronger effect = lower value 1.03 | S. cerevisiae deletion strains, locus YNL271C, strain bni1, stronger effect = lower value 1.01 | S. cerevisiae deletion strains, locus YNL298W, strain CLA4, stronger effect = lower value 1.02 | S. cerevisiae deletion strains, locus YNL307C, strain MCK1, stronger effect = lower value 1.02 | S. cerevisiae deletion strains, locus YNL322C, strain KRE1 (second series), stronger effect = lower value 0.976 | S. cerevisiae deletion strains, locus YNL322C, strain KRE1, stronger effect = lower value 1 | S. cerevisiae deletion strains, locus YNR049C, strain mso1, stronger effect = lower value 0.973 | S. cerevisiae deletion strains, locus YNR052C, strain pop2, stronger effect = lower value 1.01 | S. cerevisiae deletion strains, locus YOL006C, strain TOP1, stronger effect = lower value 1.15 | S. cerevisiae deletion strains, locus YOL012C, strain htz1 0.974 | S. cerevisiae deletion strains, locus YOL147C, strain pex11, stronger effect = lower value 1.02 | S. cerevisiae deletion strains, locus YOR001W, strain rrp6, stronger effect = lower value 0.925 | S. cerevisiae deletion strains, locus YOR061W, strain CKA2, stronger effect = lower value 1.01 | S. cerevisiae deletion strains, locus YOR069W, strain VPS5, stronger effect = lower value 1.01 | S. cerevisiae deletion strains, locus YOR070C, strain gyp1, stronger effect = lower value 0.985 | S. cerevisiae deletion strains, locus YOR080W, strain dia2, stronger effect = lower value 0.983 | S. cerevisiae deletion strains, locus YOR083W, strain WHI5, stronger effect = lower value 1.04 | S. cerevisiae deletion strains, locus YOR106W, strain vam3, stronger effect = lower value 1 | S. cerevisiae deletion strains, locus YOR136W, strain idh2, stronger effect = lower value 1.03 | S. cerevisiae deletion strains, locus YOR144C, strain elg1, stronger effect = lower value 1.01 | S. cerevisiae deletion strains, locus YOR184W, strain ser1, stronger effect = lower value 1 | S. cerevisiae deletion strains, locus YOR231W, strain MKK1, stronger effect = lower value 1.02 | S. cerevisiae deletion strains, locus YOR265W, strain rbl2, stronger effect = lower value 0.999 | S. cerevisiae deletion strains, locus YOR270C, strain vph1, stronger effect = lower value 0.924 | S. cerevisiae deletion strains, locus YOR290C, strain snf2, stronger effect = lower value 1.01 | S. cerevisiae deletion strains, locus YOR316C, strain cot1, stronger effect = lower value 1.02 | S. cerevisiae deletion strains, locus YPL051W, strain arl3, stronger effect = lower value 0.999 | S. cerevisiae deletion strains, locus YPL055C, strain LGE1, stronger effect = lower value 1.03 | S. cerevisiae deletion strains, locus YPL078C, strain atp4, stronger effect = lower value 1.02 | S. cerevisiae deletion strains, locus YPL106C, strain sse1, stronger effect = lower value 0.995 | S. cerevisiae deletion strains, locus YPL240C, strain hsp82, stronger effect = lower value 0.969 | S. cerevisiae deletion strains, locus YPL256C, strain CLN2, stronger effect = lower value 1.01 | S. cerevisiae deletion strains, locus YPR119W, strain clb2, stronger effect = lower value 1.01 | S. cerevisiae deletion strains, locus YPR141C, strain kar3, stronger effect = lower value 1.01 | S. cerevisiae deletion strains, locus YPR163C, strain tif3, stronger effect = lower value 1.03 | S. cerevisiae deletion strains, locus YPR167C, strain met16, stronger effect = lower value 1.01 | S. cerevisiae deletion strains, strain wtn01, stronger effect = lower value 1.05 | S. cerevisiae strains, strain wild type, stronger effect = lower value 1.01
